Experimental data published in PubChem BioAssay AID2685 (National Center for Advancing Translational Sciences (NCATS), 2010).
In all, about 320,000 compounds went through this assay and about 2,100 (0.66%) were called active. Not shown: some 53% with an inconclusive outcome. The call rests on the fitted dose curve; in most records, active means well fitted inhibition curve with a large enough effect in the signal ratio, with a control signal flat (not every such curve was filed as active); inconclusive means small, poorly fitted or top-dose-only effect, or effect the other way, or a change in a side signal; inactive means flat fitted curve, though single readings scatter; the % refers to the signal ratio. This excerpt belongs to a sample that is enriched for actives.

Assay: qHTS Assay for Lipid Storage Modulators in Drosophila S3 Cells;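 on cell number change: cells counted by Cell Tracker Red CMTPX staining in the red channel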
Conditions: BODIPY lipid droplet fluorescence, 18-24 h, cells fed with added oleic acid; cell number change: measured here: cell count max response; series mostly up to 46.1 µM
How it was run: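 Drosophila S3 cells loaded with oleic acid (400 uM, as added) and compounds at several concentrations; lipid droplets imaged by 488-nm laser-scanning cytometry, 500–530 nm intensity and object ratio to cell channel. Percent activity normalized to 20 uM Triacsin C.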
Potency means the concentration at half of the fitted maximal effect.

Row | SMILES | Potency | cell number change [%]
1 | O=C(NCCN1CCN(C(=O)c2ccc([N+](=O)[O-])cc2)CC1)C(=O)NCc1ccccc1 | inactive | -7.25
2 | COc1ccc(N2CCN(C(=S)Nc3ccc(C)cc3)CC2)cc1 | inactive | 11.6
3 | COC(=O)[C@@H](NC(=O)NC1CCCCC1C)C(C)C (stereo partly specified) | inactive | 5.72
4 | N#Cc1c(N)nc2c(c1-c1ccc(F)cc1)c(=O)nc1sccn12 | inactive | –
5 | Cc1ccc(S(=O)(=O)N2CCC(C(=O)NCc3ccncc3)CC2)cc1 | 18.4 µM (active) | 12.7
6 | CC(C)Sc1nc2c(cnn2-c2ccc(F)cc2)c(=O)[nH]1 | inactive | –
7 | Cn1c(SCc2ccc(Br)cc2)nc2ccccc2c1=O | inactive | -15.2
8 | COc1cc(C(=O)Nc2ccc(C)cn2)ccc1OCC(=O)N1CCOCC1 | 20.6 µM (active) | 5.26
9 | CCOC(=O)/C(C#N)=C(/C)c1ccc(OC)cc1 | inactive | –
10 | Cc1cc(C)c(OCC(O)CNC(C)(C)C)c(C)c1 (stereo unspecified) | inactive | 1.51
11 | COc1cccc(C2/C(=C(/O)c3ccncc3)C(=O)C(=O)N2CCCN(C)C)c1 (stereo unspecified) | 6.51 µM (active) | 2.93
12 | N=c1oc2ccccc2cc1C(=O)Nc1ccccc1 | inactive | 8.78
13 | COc1cc(-n2nc(C)c3c2OC(N)=C(C#N)C3c2ccccc2)c(Cl)c(Br)c1O (stereo unspecified) | inactive | -5.47
14 | COC(=O)C1=C(C)NC(=O)/C1=C\c1ccc2c(c1)OCO2 | inactive | -20.5
15 | CCc1n[nH]c(=S)n1/N=C/c1ccc(N(CC)CC)cc1 | inactive | -4.64
16 | COC(=O)c1ccc(Cl)c(NC(=O)CN2CCN(C)CC2)c1 | 25.9 µM (active) | -16
17 | O=C(CSc1n[nH]c(-c2cc(Cl)ccc2Cl)n1)NCCN1C(=O)CSC1=O | 18.4 µM (active) | -24.6
18 | COCC(=O)Nc1ccc(OCc2ccccc2)cc1 | inactive | 4
19 | CCOC(=O)N/N=C/c1ccc(OC)c(O)c1 | inactive | 4.89
20 | O=C(CSc1cn(Cc2cccc(F)c2)c2ccccc12)NCc1ccc(F)cc1 | inactive | 3.63
21 | COc1cc(/C=N/NC(=O)c2ccc(CN3C(=O)c4cccc5cccc3c45)cc2)cc(OC)c1O | 3.26 µM (active) | -19.2
22 | CCN(C(=O)CSc1nnc(COc2ccccc2F)n1N)C1CCS(=O)(=O)C1 (stereo unspecified) | inactive | –
23 | CCCn1cc2c(c1-c1ccc(C)cc1)c(=O)n(C)c(=O)n2C | inactive | 4.81
24 | CCN1CCN(Cc2c(C)[nH]c3ccc(OC)cc3c2=O)CC1 | inactive | 9.98
25 | COC(=O)[C@@H](NC(=O)Nc1cccc(OC)c1)C(C)C | inactive | -18
26 | Cc1oc2c(cc(NS(=O)(=O)c3ccc4c5c(cccc35)C(=O)N4)c3ccccc32)c1C(=O)OC(C)C | inactive | 10.8
27 | COc1ccc(NC(=O)CSc2nc3ccccc3nc2N2CCCC2)cc1 | inactive | -11.5

Row | SMILES | Potency | cell number change [%]
28 | Cn1c(N)c(C(=O)COC(=O)COc2ccccc2C#N)c(=O)n(C)c1=O | inactive | –
29 | CN(C)c1ccc(/C=N/NC(=O)c2nnn(-c3nonc3N)c2CN(C)c2ccccc2)cc1 | inactive | 24.5
30 | CC(C)CC(NC(=O)COc1ccccc1)C(=O)O (stereo unspecified) | inactive | 23.7
31 | Cc1cc(C)cc(C(=O)/C=C2\NC(=O)CS2)c1 | inactive | –
32 | COc1ccc(CNC(=O)CN2C(=O)NC3(CCCCCC3)C2=O)cc1OC | inactive | -8.33
33 | N/C(=N\OC(=O)C12CC3CC(CC(C3)C1)C2)c1ccncc1 | inactive | -16.5
34 | Cn1c(N2CCOCC2)c(/C=N/OC(=O)c2cccnc2Cl)c2ccccc21 | inactive | –
35 | Cc1ccccc1NC(=O)C(C)Sc1nnc(-c2ccncc2)n1CC1CCCO1 (stereo unspecified) | 2.31 µM (active) | 3.95
36 | CCc1nn(CCCC(=O)NCc2ccco2)c(=O)c2cc3occc3n12 | inactive | -6.49
37 | Cc1ccsc1CNC12CC3CC(CC(C3)C1)C2 | inactive | 10.4
38 | O=C(CCc1nc2ccccc2c(=O)[nH]1)NCCN1C(=O)S/C(=C\c2ccc(Cl)cc2Cl)C1=O | inactive | 1.43
39 | O=C1COc2ccc(C(=O)CSc3ccccc3C(=O)O)cc2N1 | inactive | 8.27
40 | CCc1c(C)sc(NC(=O)C2CC2)c1C(=O)OC(C)C | 1.3 µM (active) | -47.8
41 | COc1ccc(CCNS(=O)(=O)c2ccc([N+](=O)[O-])cc2)cc1OC | inactive | 0.785
42 | COc1ccccc1CNC(=O)[C@@H]1CCCN1S(=O)(=O)c1ccc(Cl)cc1 | inactive | -7.14
43 | CN1/C(=C/C=C(C#N)C#N)C(C)(C)c2ccccc21 | 7.31 µM (active) | 7.31
44 | CCCCCn1c(=O)[nH]c2cc(C(=O)N3CCN(CC)CC3)ccc2c1=O | inactive | –
45 | O=C(CN(Cc1ccccc1)S(=O)(=O)c1ccccc1)N/N=C/c1ccc([N+](=O)[O-])cc1 | inactive | -4.65
46 | O=C(O)CCCCCNc1nc2ncn(Cc3ccccc3)c2c(=O)[nH]1 | 32.6 µM (active) | -20
47 | Cc1ccc(NC2OC(CO)C(O)C(O)C2O)cc1 (stereo unspecified) | inactive | -12.8
48 | CC(C)CC(NC(=O)c1ccccc1)C(=O)OCC(=O)Nc1ccc(Br)cn1 (stereo unspecified) | inactive | –
49 | CCCCn1c(=O)[nH]c(=O)c2c1nc(-c1ccc(OCC)cc1)n2CC | inactive | -8.47
50 | CCN1C(=O)[C@@H]2[C@@H](c3ccc(-c4ccc5c(c4)OCO5)c(OC)c3)N3CCCC[C@@]3(C(=O)OC)[C@@H]2C1=O | inactive | –
51 | Cc1cc(=O)n2nc(N3CCC(C(=O)NCCc4ccccc4)CC3)sc2n1 | inactive | 7.93
52 | O=C(CNC(=O)c1cccc(-n2cnnn2)c1)Nc1ccc(F)c(F)c1 | inactive | 0.376
53 | CCCCn1nnc(NC(=O)c2sc3cc(Cl)ccc3c2Cl)n1 | inactive | -11.4
